Source: PubChem BioAssay (NCATS)
Inconclusive results are not listed. Calls of active or inactive are those of the source. Unless noted, calls come from the whole dose curve; as a rule, active = well fitted curve in the direction sought with a large enough effect; inconclusive = small, poorly fitted or top-dose-only effect, or another doubt; inactive = no such curve, though single readings can be large; an effect the other way counts as inactive or inconclusive.

Experiments:
[1] = molecular target: M-phase phosphoprotein 8 (Homo sapiens) (UniProt Q99549); assay: qHTS Validation Assay for Inhibitors for MPP8 Chromodomain Interactions with Methylated Histone Tails (AID 488949);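 note: AlphaScreen signal from MPP8 chromodomain bound to biotinylated H3K9me3 peptide; top concentration of the series differs between compounds; nearly all actives have a fitted effect of over 55% in size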
M-phase phosphoprotein 8 (Homo sapiens), sequence (Q99549 whole entry, looked up): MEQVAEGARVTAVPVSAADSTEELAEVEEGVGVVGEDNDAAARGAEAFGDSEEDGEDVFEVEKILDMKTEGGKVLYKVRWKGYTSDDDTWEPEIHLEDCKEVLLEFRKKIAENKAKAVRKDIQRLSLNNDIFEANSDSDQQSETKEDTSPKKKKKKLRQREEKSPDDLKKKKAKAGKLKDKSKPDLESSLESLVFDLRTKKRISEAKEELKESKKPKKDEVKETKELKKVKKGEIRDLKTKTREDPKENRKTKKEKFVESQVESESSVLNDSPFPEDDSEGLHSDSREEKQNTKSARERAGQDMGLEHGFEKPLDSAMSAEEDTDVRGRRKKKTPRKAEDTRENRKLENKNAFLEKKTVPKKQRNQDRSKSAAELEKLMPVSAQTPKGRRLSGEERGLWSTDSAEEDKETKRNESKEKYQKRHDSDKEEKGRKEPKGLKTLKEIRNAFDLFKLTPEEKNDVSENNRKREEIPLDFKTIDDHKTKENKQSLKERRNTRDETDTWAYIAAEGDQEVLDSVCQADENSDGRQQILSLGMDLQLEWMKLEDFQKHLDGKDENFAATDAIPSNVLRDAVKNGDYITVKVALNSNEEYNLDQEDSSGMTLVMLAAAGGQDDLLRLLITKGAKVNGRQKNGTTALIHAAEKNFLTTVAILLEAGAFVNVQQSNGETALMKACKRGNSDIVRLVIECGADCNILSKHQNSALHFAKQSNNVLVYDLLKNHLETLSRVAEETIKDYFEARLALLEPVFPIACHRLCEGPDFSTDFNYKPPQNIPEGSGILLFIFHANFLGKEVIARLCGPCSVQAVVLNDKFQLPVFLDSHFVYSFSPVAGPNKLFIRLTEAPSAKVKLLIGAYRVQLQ
Summary of the method: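 Disruption of the preformed MPP8–trimethyl-H3K9 peptide complex (both 50 nM, 30 min, RT) is measured after 30 min compound exposure, using AlphaScreen proximity beads; aurintricarboxylic acid titration serves as plate control.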

[2] = qHTS for Inhibitors of the Functional Ribonucleoprotein Complex (vRNP) of Lassa (LASV) Arenavirus: LASV Primary Screen - GLuc reporter signal (AID 1347082; calls by dose curve; tested in HEK293 reporter line; note: nearly all actives have a fitted effect of over 60% in size)
[3] = qHTS for Inhibitors of the Functional Ribonucleoprotein Complex (vRNP) of Lassa (LASV) Arenavirus: Viability assay - alamar blue signal for LASV Primary Screen (AID 1347083; calls by dose curve; tested in HEK293 reporter line; note: nearly all actives have a fitted effect of over 80% in size)
[4] = qHTS for Inhibitors of the Functional Ribonucleoprotein Complex (vRNP) of Lymphocytic Choriomeningitis Arenaviruses (LCMV): Viability assay - alamar blue signal for LCMV Primary Screen (AID 1347085; calls by dose curve; tested in HEK293 reporter line; note: nearly all actives have a fitted effect of over 80% in size)
[5] = molecular target: Nucleoprotein (Lymphocytic choriomeningitis virus (strain Armstrong)) (UniProt P09992); assay: qHTS for Inhibitors of the Functional Ribonucleoprotein Complex (vRNP) of Lymphocytic Choriomeningitis Arenaviruses (LCMV): LCMV Primary Screen - GLuc reporter signal (AID 1347086; calls by dose curve; note: nearly all actives have a fitted effect of over 70% in size)
Nucleoprotein (Lymphocytic choriomeningitis virus (strain Armstrong)), sequence (P09992 whole entry, looked up): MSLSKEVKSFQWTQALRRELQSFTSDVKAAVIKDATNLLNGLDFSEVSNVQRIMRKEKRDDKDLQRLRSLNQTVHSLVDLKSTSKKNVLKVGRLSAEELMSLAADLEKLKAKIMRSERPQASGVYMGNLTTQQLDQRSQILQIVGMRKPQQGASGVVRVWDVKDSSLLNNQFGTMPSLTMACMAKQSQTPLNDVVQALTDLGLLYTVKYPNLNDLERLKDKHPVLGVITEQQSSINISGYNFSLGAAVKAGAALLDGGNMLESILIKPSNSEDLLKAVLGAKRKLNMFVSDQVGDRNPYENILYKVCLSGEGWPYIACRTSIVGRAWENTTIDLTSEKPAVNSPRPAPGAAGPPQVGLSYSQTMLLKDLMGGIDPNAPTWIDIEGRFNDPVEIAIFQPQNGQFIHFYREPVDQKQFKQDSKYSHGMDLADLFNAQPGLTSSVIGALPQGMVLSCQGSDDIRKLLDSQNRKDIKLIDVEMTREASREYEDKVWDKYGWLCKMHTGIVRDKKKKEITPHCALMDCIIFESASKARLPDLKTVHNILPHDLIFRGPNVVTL

[6] = molecular target: Alpha-galactosidase (Coffea arabica) (UniProt Q42656); assay: Counterscreen for Glucocerebrosidase Inhibitors: qHTS Assay for Coffee Bean alpha-Galactosidase at pH 4.5 (AID 957)
Alpha-galactosidase (Coffea arabica), sequence (Q42656 whole entry, looked up): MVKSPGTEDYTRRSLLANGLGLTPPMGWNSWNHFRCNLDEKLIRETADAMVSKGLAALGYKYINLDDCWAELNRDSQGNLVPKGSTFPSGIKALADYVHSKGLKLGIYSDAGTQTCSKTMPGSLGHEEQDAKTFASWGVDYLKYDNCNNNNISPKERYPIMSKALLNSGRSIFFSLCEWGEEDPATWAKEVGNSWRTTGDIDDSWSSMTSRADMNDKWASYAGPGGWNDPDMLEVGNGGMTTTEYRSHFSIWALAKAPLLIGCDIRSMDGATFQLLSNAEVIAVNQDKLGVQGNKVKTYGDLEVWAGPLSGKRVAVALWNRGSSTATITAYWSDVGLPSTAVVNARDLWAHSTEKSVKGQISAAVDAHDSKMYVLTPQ
Summary of the method: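 Fluorogenic qHTS at pH 4.5 (citrate buffer with Tween-20): 2 nM enzyme, 80 uM 4-MU-alpha-galactoside substrate, compound titrated 0.7 nM to 77 uM, 20 min room temperature. Glycine/NaOH stop; 4-MU read Ex 365/Em 440; Hill-equation AC50 against no-enzyme and enzyme controls.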

[7] = molecular target: Alpha-galactosidase (Coffea arabica) (UniProt Q42656); assay: Counterscreen for Glucocerebrosidase Inhibitors: qHTS Assay for Coffee Bean alpha-Galactosidase at pH 5.9 (AID 998)
Summary of the method: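 In 50 mM citric acid pH 5.9 with 0.005% Tween-20, coffee bean enzyme hydrolyses 80 uM 4-MU alpha-D-galactopyranoside over 20 min at RT. Activity is normalized to controls; AC50 comes from Hill-modelled concentration-response data.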

[8] = Validation screen for inhibitors of Lassa infection (AID 463096; calls by dose curve)
[9] = Inducers of the Endoplasmic Reticulum Stress Response (ERSR) in human glioma: Validation (AID 504836)
Summary of the method: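 Stably transfected U87-MG human glioma cells carrying a GRP78-based luminescent sensor were seeded at 1000 cells/well, pin-dosed with compounds and incubated 16 h. Luciferase reagent was then added, and end-point luminescence was read after 10 min at room temperature.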

[10] = molecular target: Ubiquitin carboxyl-terminal hydrolase 2 (Homo sapiens) (UniProt O75604); assay: qHTS Validation Assay for Inhibitors of Ubiquitin-specific Protease USP2a Using CHOP2 as the Reporter (AID 463106); note: potency is the fitted concentration of half-maximal effect
Ubiquitin carboxyl-terminal hydrolase 2 (Homo sapiens), sequence (O75604 whole entry, looked up): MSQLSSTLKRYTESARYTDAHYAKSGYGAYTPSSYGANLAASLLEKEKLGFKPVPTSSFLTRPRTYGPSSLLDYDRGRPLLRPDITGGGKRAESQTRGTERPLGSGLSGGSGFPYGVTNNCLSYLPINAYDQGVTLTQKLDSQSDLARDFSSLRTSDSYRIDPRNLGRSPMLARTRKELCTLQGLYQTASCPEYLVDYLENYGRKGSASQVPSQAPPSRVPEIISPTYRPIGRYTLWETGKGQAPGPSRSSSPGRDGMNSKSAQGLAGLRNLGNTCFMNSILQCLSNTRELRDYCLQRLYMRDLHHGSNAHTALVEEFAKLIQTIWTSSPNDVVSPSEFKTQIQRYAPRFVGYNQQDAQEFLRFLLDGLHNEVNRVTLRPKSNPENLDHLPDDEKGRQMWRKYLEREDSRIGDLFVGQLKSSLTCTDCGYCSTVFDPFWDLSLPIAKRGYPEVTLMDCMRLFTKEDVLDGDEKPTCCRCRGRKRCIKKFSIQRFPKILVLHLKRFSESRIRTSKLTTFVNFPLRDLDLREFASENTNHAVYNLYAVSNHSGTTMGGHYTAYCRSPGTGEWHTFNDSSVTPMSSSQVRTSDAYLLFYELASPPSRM
Summary of the method: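 Inhibition is expressed relative to NEM as the full-inhibition control, with concentration-response curves classed by fit quality, magnitude and activity. Enzyme (USP2 core, 10nM) meets 25nM Ub-CHOP2 after compound preincubation; readings are taken at 60min.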

[11] = molecular target: DNA polymerase III PolC-type (Bacillus subtilis (strain 168)) (UniProt P13267); assay: qHTS Validation Assay for the Inhibitors of DNA Replication in Gram-Positive Bacteria (AID 485295); note: potency is the fitted concentration of half-maximal effect
DNA polymerase III PolC-type (Bacillus subtilis (strain 168)), sequence (P13267 whole entry, looked up): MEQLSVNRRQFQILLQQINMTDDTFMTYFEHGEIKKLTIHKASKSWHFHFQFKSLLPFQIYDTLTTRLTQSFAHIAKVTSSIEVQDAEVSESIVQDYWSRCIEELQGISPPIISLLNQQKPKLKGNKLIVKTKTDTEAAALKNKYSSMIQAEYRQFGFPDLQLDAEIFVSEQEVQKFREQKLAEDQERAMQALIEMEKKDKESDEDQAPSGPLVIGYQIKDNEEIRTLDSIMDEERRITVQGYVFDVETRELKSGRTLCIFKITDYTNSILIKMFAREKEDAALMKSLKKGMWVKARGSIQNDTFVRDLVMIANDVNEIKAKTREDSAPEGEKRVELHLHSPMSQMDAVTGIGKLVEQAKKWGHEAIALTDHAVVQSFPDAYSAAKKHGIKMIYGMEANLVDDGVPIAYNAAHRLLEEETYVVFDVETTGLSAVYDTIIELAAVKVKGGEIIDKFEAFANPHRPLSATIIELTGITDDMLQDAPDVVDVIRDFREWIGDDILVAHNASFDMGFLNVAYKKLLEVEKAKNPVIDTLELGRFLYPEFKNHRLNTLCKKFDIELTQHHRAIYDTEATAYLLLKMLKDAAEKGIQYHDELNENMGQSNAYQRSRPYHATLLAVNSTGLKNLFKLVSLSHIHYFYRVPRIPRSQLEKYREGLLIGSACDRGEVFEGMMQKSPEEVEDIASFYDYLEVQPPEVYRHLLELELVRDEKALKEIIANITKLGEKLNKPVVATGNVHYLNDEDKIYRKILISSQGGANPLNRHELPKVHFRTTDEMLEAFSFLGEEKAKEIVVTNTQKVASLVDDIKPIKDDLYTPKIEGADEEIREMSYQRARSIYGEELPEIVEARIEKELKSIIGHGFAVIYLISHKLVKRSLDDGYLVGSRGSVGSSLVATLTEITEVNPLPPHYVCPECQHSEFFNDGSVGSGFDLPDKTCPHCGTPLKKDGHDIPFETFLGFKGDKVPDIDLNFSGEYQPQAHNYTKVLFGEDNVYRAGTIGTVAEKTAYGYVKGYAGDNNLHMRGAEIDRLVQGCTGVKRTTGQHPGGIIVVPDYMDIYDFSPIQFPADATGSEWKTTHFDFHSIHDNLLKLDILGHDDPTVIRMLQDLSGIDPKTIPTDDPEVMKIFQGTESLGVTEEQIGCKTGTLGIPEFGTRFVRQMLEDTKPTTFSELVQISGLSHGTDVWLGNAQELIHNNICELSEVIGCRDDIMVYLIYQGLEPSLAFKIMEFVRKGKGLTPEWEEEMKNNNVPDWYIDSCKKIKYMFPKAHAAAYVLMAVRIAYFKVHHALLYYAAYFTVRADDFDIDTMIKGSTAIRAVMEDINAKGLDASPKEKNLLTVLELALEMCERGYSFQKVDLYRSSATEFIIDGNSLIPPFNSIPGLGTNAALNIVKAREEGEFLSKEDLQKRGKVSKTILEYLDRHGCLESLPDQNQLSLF
Summary of the method: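 Primed replication of single-stranded M13Gori by a four-protein B. subtilis holoenzyme is measured at room temperature. Double-stranded product is quantified by PicoGreen fluorescence after an EDTA stop; inhibition is scaled between DMSO and EDTA controls.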

[12] = molecular target: Ubiquitin carboxyl-terminal hydrolase 1 (Homo sapiens) (UniProt O94782); assay: Inhibitors of USP1/UAF1: Pilot qHTS (AID 504865); note: potency is the fitted concentration of half-maximal effect; nearly all actives have a fitted effect of over 35% in size
Summary of the method: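 Kinetic fluorescence assay: 1nM USP1/UAF1, 15 min compound preincubation, then 150nM Ub-Rho; 480/540 nm.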

[13] = HTS Assay for Allosteric Antagonists of the Human D2 Dopamine Receptor: Hit Validation in HTRF (AID 624455);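 note: stable D1 dopamine receptor cell line scored for blocking the D1 response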
Summary of the method: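 Inhibition of the D1-mediated response was measured by HTRF. Cells used were a line stably expressing the D1 dopamine receptor.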

[14] = molecular target: Arylsulfatase A (Homo sapiens) (UniProt P15289); assay: qHTS screen for enhancers of Arylsulfatase A (ASA1): LOPAC Validation Assay (AID 720538); note: potency is the fitted concentration of half-maximal effect
Arylsulfatase A (Homo sapiens), sequence (P15289 whole entry, looked up): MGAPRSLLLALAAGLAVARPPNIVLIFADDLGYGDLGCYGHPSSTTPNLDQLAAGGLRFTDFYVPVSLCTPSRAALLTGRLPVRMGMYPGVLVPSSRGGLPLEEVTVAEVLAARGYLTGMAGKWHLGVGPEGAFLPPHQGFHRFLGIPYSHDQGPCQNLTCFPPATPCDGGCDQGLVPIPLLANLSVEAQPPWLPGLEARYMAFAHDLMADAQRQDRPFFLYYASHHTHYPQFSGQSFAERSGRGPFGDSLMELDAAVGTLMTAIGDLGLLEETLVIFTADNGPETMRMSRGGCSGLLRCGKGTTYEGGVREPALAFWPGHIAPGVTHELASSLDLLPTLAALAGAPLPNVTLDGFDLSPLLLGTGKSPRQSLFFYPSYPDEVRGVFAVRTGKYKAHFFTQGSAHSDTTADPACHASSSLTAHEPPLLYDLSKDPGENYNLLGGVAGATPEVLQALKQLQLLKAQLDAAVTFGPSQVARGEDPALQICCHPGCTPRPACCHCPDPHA
Summary of the method: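 First, ASA-I179S fibroblasts from an MLD patient adhered for 6 hrs. Next, compounds were added for 48h. Then pNCS substrate (0.5mM final) with lysis buffer reacted 14h at room temperature before NaOH stop and fluorescence measurement.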

[15] = Quantitative high throughput screen for delayed death inhibitors of the malarial parasite plastid, 96 hour incubation (AID 488745); note: potency is the fitted concentration of half-maximal effect; nearly all actives have a fitted effect of over 70% in size
Summary of the method: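 Decreased firefly luciferase luminescence indicates inhibited growth of reporter-integrated P. falciparum after two generations (96 h, 37 C, 5% CO2). Infected erythrocytes at 0.1% parasitemia, 2% hematocrit, in Albumax-supplemented RPMI 1640.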

[16] = Quantitative high throughput screen for delayed death inhibitors of the malarial parasite plastid, 48 hour incubation (AID 488752); note: potency is the fitted concentration of half-maximal effect; nearly all actives have a fitted effect of over 65% in size
Summary of the method: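 One-generation (48 h) growth assay: a decrease in luciferase signal from an integrated reporter in P. falciparum-infected red cells (0.1% parasitemia, 2% hematocrit) after compound exposure at 37 C indicates parasite inhibition.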

[17] = molecular target: Flap endonuclease 1 (Homo sapiens) (UniProt P39748); assay: qHTS Validation Assay for the Inhibitors of Human Flap endonuclease 1 (FEN1) (AID 488816)
Flap endonuclease 1 (Homo sapiens), sequence (P39748 whole entry, looked up): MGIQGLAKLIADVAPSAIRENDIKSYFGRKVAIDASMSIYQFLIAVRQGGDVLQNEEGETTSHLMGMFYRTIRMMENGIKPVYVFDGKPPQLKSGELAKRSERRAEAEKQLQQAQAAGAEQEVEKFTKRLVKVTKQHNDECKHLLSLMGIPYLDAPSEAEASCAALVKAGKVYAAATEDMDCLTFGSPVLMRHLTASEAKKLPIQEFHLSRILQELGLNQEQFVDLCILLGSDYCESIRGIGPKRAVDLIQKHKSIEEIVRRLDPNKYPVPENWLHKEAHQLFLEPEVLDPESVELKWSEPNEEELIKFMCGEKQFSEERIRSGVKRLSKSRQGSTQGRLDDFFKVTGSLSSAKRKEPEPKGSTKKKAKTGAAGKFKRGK
Summary of the method: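 Steps: add FEN1 (10 nM reagent) or buffer only; pin compounds; hold 15 min at room temperature; start with substrate, 50 nM final; read at 0 and 15 min; correct, normalize and fit a four-parameter Hill curve.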

[18] = molecular target: Chromobox protein homolog 1 (Homo sapiens) (UniProt P83916); assay: qHTS Validation Assay for Inhibitors of HP1-beta Chromodomain Interactions with Methylated Histone Tails (AID 488953);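 note: loss of AlphaScreen luminescence from HP1-beta binding biotinylated H3K9me3 peptide; nearly all actives have a fitted effect of over 50% in size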
Chromobox protein homolog 1 (Homo sapiens), sequence (P83916 whole entry, looked up): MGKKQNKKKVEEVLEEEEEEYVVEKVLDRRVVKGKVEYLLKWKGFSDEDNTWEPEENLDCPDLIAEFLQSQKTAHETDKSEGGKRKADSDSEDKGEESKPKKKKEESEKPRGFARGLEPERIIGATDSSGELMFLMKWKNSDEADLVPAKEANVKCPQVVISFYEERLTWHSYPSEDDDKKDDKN
Summary of the method: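 AlphaScreen proximity signal from streptavidin donor and nickel chelate acceptor beads (final 10 ug/mL) after 30 min dark incubation. Compounds had 30 min at room temperature with preformed complex of 50 nM HP1-beta and 50 nM b-H3(1-18)K9me3 in PBS pH 7.4 with 0.01% Tween-20.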

[19] = qHTS profiling of the MIPE4 collection as inhibitors of Plasmodium falciparum (DD2) proliferation (AID 743345; call rule not given here); conditions: P. falciparum Dd2 in erythrocytes, SYBR Green DNA, 72 h; at 28.5 µM (top of the series) unless noted
Summary of the method: (§1)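 Parasite DNA was quantified by SYBR Green I fluorescence (ex 485, em 535 nm) after overnight lysis in saponin/Triton buffer at room temperature. Cultures at 0.3% parasitemia and 2.5% hematocrit were first exposed to compound for 72 h at 37 C; signals were normalised to artemisinin (0.29 uM) and vehicle wells.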

[20] = qHTS profiling of the MIPE4 collection as inhibitors of Plasmodium falciparum (DD2) proliferation (Rep 2) (AID 743346; call rule not given here); conditions: P. falciparum Dd2 in erythrocytes, SYBR Green DNA, 72 h; at 28.5 µM (top of the series) unless noted
Summary of the method: as §1

[21] = qHTS profiling of the MIPE4 collection as inhibitors of Plasmodium falciparum (HB3) proliferation (AID 743347; call rule not given here); conditions: P. falciparum HB3 in erythrocytes, SYBR Green DNA, 72 h; at 28.5 µM (top of the series) unless noted
Summary of the method: as §1

Nc1ncnc2c1ncn2[C@@H]1O[C@H](COP(=O)(O)CP(=O)(O)OP(=O)(O)O)[C@@H](O)[C@H]1O
inactive: Potency [1] | Potency [2] | Potency [3] | Potency [4] | Potency [5]

NC(=O)CNCCC(c1ccccc1)c1ccccc1
inactive: outcome [6] | outcome [7] | Potency [8] | Potency [2] | Potency [3] | Potency [4] | Potency [5]

O=c1[nH]c2cc(C(F)(F)F)ccc2n1-c1cc(C(F)(F)F)ccc1O
inactive: outcome [6] | outcome [7] | Potency [8] | Potency [2] | Potency [3] | Potency [4] | Potency [5]

Ic1ccc(N2CCN(Cc3c[nH]c4ncccc34)CC2)cc1
inactive: outcome [6] | outcome [7] | Potency [8] | Potency [2] | Potency [3] | Potency [4] | Potency [5]

CCCn1c(=O)c2[nH]c(-c3ccc(S(=O)(=O)O)cc3)nc2n(CCC)c1=O
inactive: outcome [7] | Potency [8] | outcome [9] | Potency [2] | Potency [3] | Potency [4] | Potency [5]

O=C(c1ccc2c(c1)OCCO2)N1CCCCC1
inactive: outcome [9] | Potency [2] | Potency [3] | Potency [4] | Potency [5]

CCCOC(=O)c1c(-c2ccccc2)nc(CC)c(C(=O)SCC)c1CCC
inactive: outcome [7] | Potency [8] | outcome [9] | Potency [2] | Potency [3] | Potency [4] | Potency [5]

Cc1ccc2c(c1)C(N1CCN(C)CC1)=Nc1cccnc1N2
inactive: outcome [7] | Potency [8] | outcome [9] | Potency [2] | Potency [3] | Potency [4] | Potency [5]

NS(=O)(=O)c1cccc2c1c([N+](=O)[O-])cc1nc(O)c(O)nc12
inactive: outcome [7] | Potency [8] | Potency [2] | Potency [3] | Potency [4] | Potency [5]

OCC1O[C@H]([S-])[C@H](O)[C@@H](O)[C@@H]1O.[Au+] (some centres not stated)
inactive: outcome [9] | Potency [2] | Potency [3] | Potency [4] | Potency [5]

N.N.N.N.N.N.N.N.N.N.N.N.N.N.O.O.[Ru+4].[Ru+5].[Ru+5]
inactive: outcome [9] | outcome [13] | Potency [2] | Potency [3] | Potency [4] | Potency [5]
active: Potency [10] 14.7 µM | Potency [11] 16.8 µM | Potency [12] 44.7 µM | Potency [14] 12 µM

Cn1cnc2c(NCc3ccccc3)nc(NCCO)nc21
inactive: outcome [6] | outcome [7] | Potency [8] | Potency [2] | Potency [3] | Potency [4] | Potency [5]

N.N.O=C(O)C1(C(=O)O)CCC1.[Pt]
inactive: outcome [6] | outcome [7] | Potency [8] | Potency [2] | Potency [3] | Potency [4] | Potency [5]

NC[C@H]1O[C@@H](n2cnc3c(N)ncnc32)[C@H](O)[C@@H]1O
inactive: outcome [9] | Potency [2] | Potency [3] | Potency [4] | Potency [5]

CCn1c(=O)[nH]c2cc(Cl)c(Cl)cc21
inactive: outcome [7] | Potency [8] | outcome [9] | Potency [2] | Potency [3] | Potency [4] | Potency [5]

CC(C)[C@@H]1CC[C@@H](C)C[C@@H]1P(=O)(c1ccccc1)c1ccccc1
inactive: outcome [9] | Potency [2] | Potency [3] | Potency [4] | Potency [5]

c1ccc2c(c1)CC(N1CCN(c3cccc4c3OCCO4)CC1)C2
inactive: outcome [7] | Potency [8] | outcome [9] | Potency [2] | Potency [3] | Potency [4] | Potency [5]

NCCCCN=C(N)N
inactive: outcome [7] | Potency [8] | outcome [9] | Potency [2] | Potency [3] | Potency [4] | Potency [5]

Cc1cc2c(cc1Cl)N(C(=O)Nc1ccnc3ccccc13)CC2
inactive: outcome [7] | Potency [8] | outcome [9] | Potency [2] | Potency [3] | Potency [4] | Potency [5]

N[C@@H](Cc1c[nH]c2ccccc12)C(=O)O
inactive: outcome [6] | outcome [7] | Potency [8] | Potency [2] | Potency [3] | Potency [4] | Potency [5]

O=c1[nH]c2cc(Cl)ccc2c(O)c1-c1ccc(Oc2ccccc2)cc1
inactive: outcome [7] | Potency [8] | outcome [9] | Potency [2] | Potency [3] | Potency [4] | Potency [5]

CN1CCc2cccc3c2C1Cc1ccc(O)c(O)c1-3 (configuration not stated)
inactive: outcome [9] | Potency [2] | Potency [3] | Potency [4] | Potency [5]
active: Potency [15] 2.94 µM | Potency [16] 3.7 µM

CN[C@H](CC(C)C)C(=O)N[C@H]1C(=O)N[C@@H](CC(N)=O)C(=O)N[C@@H]2C(=O)N[C@H]3C(=O)N[C@H](C(=O)N[C@H](C(=O)O)c4cc(O)cc(O)c4-c4cc3ccc4O)[C@H](O)c3ccc(c(Cl)c3)Oc3cc2cc(c3O[C@@H]2O[C@H](CO)[C@@H](O)[C@H](O)[C@@H]2O[C@H]2C[C@](C)(N)[C@H](O)[C@H](C)O2)Oc2ccc(cc2Cl)[C@H]1O
104%: parasite growth remaining, % of DMSO control (lower = more inhibition) [19]
150%: parasite growth, % of control (lower = inhibition) [20]
inactive: Potency [17] | Potency [18] | outcome [9] | Potency [2] | Potency [3] | Potency [4] | Potency [5]
704%: growth, % of control [21]

C[C@]12C=CC(=O)C=C1CC[C@@H]1C2=CC[C@]2(C)[C@@H](C(=O)CN3CCN(c4cc(N5CCCC5)nc(N5CCCC5)n4)CC3)CC[C@@H]12
inactive: Potency [1] | Potency [14] | Potency [2] | Potency [3] | Potency [4] | Potency [5]
